About 79,000 compounds went through this panel and 15% of them were active in at least one assay; those are over-represented in the sample as a whole. A number with no mark means an inactive call. Activity calls are given as the source filed them. Rule as the data show it: active = growth inhibition above about 70%; inactive = the rest.

Assay [1] in a line: NCI Yeast Anticancer Drug Screen. Data for the rad50 strain (AID 155).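 Also: 0% = growth of vehicle-only cultures of the same strain.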 The following applies: S. cerevisiae rad50 strain growth inhibition, hits give high values. The essentials: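 Growth of the mutant yeast was measured after compound exposure and referenced to vehicle-treated cultures.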
Assay [2] can be described thus: NCI Yeast Anticancer Drug Screen. Data for the mec2-1 strain (AID 157). The following applies: S. cerevisiae mec2-1 strain, hits give high values. The essentials: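 Growth inhibition is read against vehicle-treated controls after compound exposure of the mec2-1 yeast strain, which is defective in DNA damage repair or cell cycle control.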
Assay [3] in a line: NCI Yeast Anticancer Drug Screen. Data for the sgs1 mgt1 strain (AID 161).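 Also: 0% = growth of cultures given vehicle only.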 To be noted: S. cerevisiae sgs1 mgt1 strain, hits give high values. In a few lines: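 Compounds are added to genetically altered yeast, and growth is compared with cultures given vehicle alone to give percent inhibition.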
A short description of assay [4]: NCI Yeast Anticancer Drug Screen. Data for the cln2 rad14 strain (AID 165).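 Also: 0% = growth equal to vehicle treated cultures.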 The following applies: S. cerevisiae cln2 rad14 strain, hits give high values. In a few lines:
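Growth inhibition, relative to vehicle-treated controls, is the read-out. The test organism is a yeast strain with defined genetic alterations, cln2 rad14.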

The nature of assay [5]: NCI Yeast Anticancer Drug Screen. Data for the bub3 strain (AID 167). The following applies: S. cerevisiae bub3 mutant strain, hits give high values. In a few lines:
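Whole-cell yeast assay. The mutant strain was incubated with compounds, and growth inhibition was determined by comparison with vehicle-treated cells.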

A short description of assay [6]: NCI Yeast Anticancer Drug Screen. Data for the mlh1 rad18 strain (AID 175). The following applies: S. cerevisiae mlh1 rad18 strain growth inhibition, hits give high values. In a few lines:
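Cells of a genetically altered yeast strain, deficient in DNA damage repair, were treated with compound. Their growth was then compared with that of vehicle-treated cultures to give inhibition.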

The mark [7] stands for this setting: at 5.0 µM (retest, dose inferred, filed as 0.5).
[8] abbreviates: at 50.0 µM (retest, dose inferred, filed as 5.0).

For `NCCCNCc1c2ccccc2c(CNCCCN)c2ccccc12`, the growth inhibition in assay [1] (setting [7]) was 6%; in assay [1] (setting [8]), 6%; in assay [1] (at 50.0 µM), 10.7%; in assay [2] (setting [7]), -7%; in assay [2] (setting [8]) it was -7%; in assay [2] (at 50.0 µM), 43.4%. The growth inhibition in assay [3] (setting [7]) is 1%; in assay [3] (setting [8]), 1%; in assay [3] (at 50.0 µM), 58.9%; in assay [4] (setting [7]), 24%; in assay [4] (setting [8]), 24%; in assay [4] (at 50.0 µM), 56.1%. In addition, the growth inhibition was 15% in assay [5] (setting [7]); 15% in assay [5] (setting [8]); 33.8% in assay [5] (at 50.0 µM); 4% in assay [6] (setting [7]); 4% in assay [6] (setting [8]); 74.5% (active) in assay [6] (at 50.0 µM).

`Nc1cc2[nH]c(=O)c3cc(Cl)ccc3c2cc1Cl`: the growth inhibition in assay [1] (setting [7]) was 83% (active); in assay [1] (setting [8]), 94% (active); in assay [1] (at 50.0 µM), 89.8% (active); in assay [2] (setting [7]) it was 7%; in assay [2] (setting [8]), 79% (active); in assay [2] (at 50.0 µM) it was -3.35%. Besides, the growth inhibition in assay [3] (setting [7]) was 26%; in assay [3] (setting [8]) it was 86% (active); in assay [3] (at 50.0 µM), 47.6%; in assay [4] (setting [7]), 8%; in assay [4] (setting [8]), 58%; in assay [4] (at 50.0 µM), -24.2%. For the same compound, the growth inhibition in assay [5] (setting [7]) was 8%; in assay [5] (setting [8]) it was 59%; in assay [5] (at 50.0 µM), -5.15%; in assay [6] (setting [7]) it was 65%; in assay [6] (setting [8]), 95% (active); in assay [6] (at 50.0 µM) it was 61.2%.

Turning to `OC1CC2CCC(C1)N2CCCN1c2ccccc2Sc2ccc(Cl)cc21` (configuration not stated), the growth inhibition in assay [1] (setting [7]) was 12%; in assay [1] (setting [8]), 99% (active); in assay [1] (at 50.0 µM) it was 99% (active); in assay [2] (setting [7]) it was 13%; in assay [2] (setting [8]) it was 80% (active); in assay [2] (at 50.0 µM) it was 97.2% (active). Moreover, the growth inhibition was -4% in assay [3] (setting [7]); 61% in assay [3] (setting [8]); 99.1% (active) in assay [3] (at 50.0 µM); -23% in assay [4] (setting [7]); 74% (active) in assay [4] (setting [8]); 97.5% (active) in assay [4] (at 50.0 µM). For the same compound, the growth inhibition in assay [5] (setting [7]) was -20%; in assay [5] (setting [8]) it was 97% (active); in assay [5] (at 50.0 µM) it was 99.2% (active); in assay [6] (setting [7]), 10%; in assay [6] (setting [8]) it was 97% (active); in assay [6] (at 50.0 µM) it was 94.4% (active).

`COc1cccc(N2CCN(CC(O)COc3cc4c(c5c3CCCC5)CCCC4)CC2)c1` (configuration not stated): the growth inhibition is 17% in assay [1] (setting [7]); 95% (active) in assay [1] (setting [8]); 64.2% in assay [1] (at 50.0 µM); 20% in assay [2] (setting [7]); 98% (active) in assay [2] (setting [8]); 48.6% in assay [2] (at 50.0 µM). The growth inhibition is 34% in assay [3] (setting [7]); 95% (active) in assay [3] (setting [8]); 62.5% in assay [3] (at 50.0 µM); 13% in assay [4] (setting [7]); 94% (active) in assay [4] (setting [8]); 58.8% in assay [4] (at 50.0 µM). Besides, the growth inhibition in assay [5] (setting [7]) is 12%; in assay [5] (setting [8]) it was 95% (active); in assay [5] (at 50.0 µM), 95% (active); in assay [6] (setting [7]), 12%; in assay [6] (setting [8]) it was 94% (active); in assay [6] (at 50.0 µM) it was 54%.

Consider `C[N+]1=C(/C=C\c2ccc(O)c3ccccc23)C(C)(C)c2ccccc21`, for which the growth inhibition is -2% in assay [1] (setting [7]); 82% (active) in assay [1] (setting [8]); 40.5% in assay [1] (at 50.0 µM); 3% in assay [2] (setting [7]); 89% (active) in assay [2] (setting [8]); 50.2% in assay [2] (at 50.0 µM). Also, the growth inhibition is -2% in assay [3] (setting [7]); 92% (active) in assay [3] (setting [8]); 36% in assay [3] (at 50.0 µM); -4% in assay [4] (setting [7]); 83% (active) in assay [4] (setting [8]); 54.9% in assay [4] (at 50.0 µM). The growth inhibition in assay [5] (setting [7]) is 15%; in assay [5] (setting [8]), 82% (active); in assay [5] (at 50.0 µM) it was 38.5%; in assay [6] (setting [7]) it was 28%; in assay [6] (setting [8]), 82% (active); in assay [6] (at 50.0 µM), 43.7%.

`CC1CCCC(C(O)(C(=O)O)C2CCCC(C)C2)C1` (configuration not stated): the growth inhibition in assay [1] (setting [7]) was 15%; in assay [1] (setting [8]), 72% (active); in assay [1] (at 50.0 µM), 66.3%; in assay [2] (setting [7]) it was 29%; in assay [2] (setting [8]), 81% (active); in assay [2] (at 50.0 µM), 43%. Moreover, the growth inhibition was 8% in assay [3] (setting [7]); 70% (active) in assay [3] (setting [8]); 56.5% in assay [3] (at 50.0 µM); 68% in assay [4] (setting [7]); 98% (active) in assay [4] (setting [8]); 33.2% in assay [4] (at 50.0 µM). In addition, the growth inhibition in assay [5] (setting [7]) was 14%; in assay [5] (setting [8]), 97% (active); in assay [5] (at 50.0 µM), 25.4%; in assay [6] (setting [7]) it was 15%; in assay [6] (setting [8]) it was 79% (active); in assay [6] (at 50.0 µM), 69.7%.

Consider `O=C1/C(=C\c2ccccc2)CCC/C1=C\O`, for which the growth inhibition in assay [1] (setting [7]) was -139%; in assay [1] (setting [8]), -89%; in assay [1] (at 50.0 µM), 39.9%; in assay [2] (setting [7]), -46%; in assay [2] (setting [8]), -40%; in assay [2] (at 50.0 µM), 46.5%. The growth inhibition in assay [3] (setting [7]) was -50%; in assay [3] (setting [8]), -44%; in assay [3] (at 50.0 µM), 6.4%; in assay [4] (setting [7]), -56%; in assay [4] (setting [8]) it was -56%; in assay [4] (at 50.0 µM), 33.9%. Besides, the growth inhibition in assay [5] (setting [7]) was -64%; in assay [5] (setting [8]), -68%; in assay [5] (at 50.0 µM), 20%; in assay [6] (setting [7]), -112%; in assay [6] (setting [8]), -92%; in assay [6] (at 50.0 µM) it was 58.2%.

Take `Nc1nnc2nc(CC(=O)c3ccccc3)/c(=C/C(=O)c3ccccc3)n12`: the growth inhibition in assay [1] (setting [7]) is -21%; in assay [1] (setting [8]), -10%; in assay [1] (at 50.0 µM), -14.1%; in assay [2] (setting [7]) it was -11%; in assay [2] (setting [8]), -20%; in assay [2] (at 50.0 µM), 9.4%. Besides, the growth inhibition in assay [3] (setting [7]) was -23%; in assay [3] (setting [8]), -6%; in assay [3] (at 50.0 µM), 1.05%; in assay [4] (setting [7]), -17%; in assay [4] (setting [8]), -16%; in assay [4] (at 50.0 µM), 28.6%. The growth inhibition in assay [5] (setting [7]) is 5%; in assay [5] (setting [8]), -5%; in assay [5] (at 50.0 µM), -4.95%; in assay [6] (setting [7]), -21%; in assay [6] (setting [8]) it was -9%; in assay [6] (at 50.0 µM), -0.3%.

With `COc1cc(C(=O)C2OC2c2ccc(Cl)cc2)c([N+](=O)[O-])cc1OC` (configuration not stated), the growth inhibition was 25% in assay [1] (setting [7]); 51% in assay [1] (setting [8]); 54% in assay [1] (at 50.0 µM); 22% in assay [2] (setting [7]); 47% in assay [2] (setting [8]); 26.4% in assay [2] (at 50.0 µM). Besides, the growth inhibition is 24% in assay [3] (setting [7]); 61% in assay [3] (setting [8]); 54% in assay [3] (at 50.0 µM); 36% in assay [4] (setting [7]); 57% in assay [4] (setting [8]); 58.5% in assay [4] (at 50.0 µM). The growth inhibition was 15% in assay [5] (setting [7]); 51% in assay [5] (setting [8]); 36.8% in assay [5] (at 50.0 µM); 36% in assay [6] (setting [7]); 85% (active) in assay [6] (setting [8]); 64.2% in assay [6] (at 50.0 µM).
